Source: PubChem BioAssay
Values without a mark were called inactive. The rule behind the calls is not given here.

molecular target: Pantothenate synthetase (Mycobacterium tuberculosis (strain ATCC 25618 / H37Rv)) (UniProt P9WIL5); assay: Coupled enzyme confirmation of inhibitors against recombinant Mtb PanC (AID 375); settings: coupled enzyme assay; at 10 µM, stronger effect = higher value;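 note: 0% = full reaction with vehicle and 100% = no enzyme background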
Sequence (P9WIL5 whole entry, looked up): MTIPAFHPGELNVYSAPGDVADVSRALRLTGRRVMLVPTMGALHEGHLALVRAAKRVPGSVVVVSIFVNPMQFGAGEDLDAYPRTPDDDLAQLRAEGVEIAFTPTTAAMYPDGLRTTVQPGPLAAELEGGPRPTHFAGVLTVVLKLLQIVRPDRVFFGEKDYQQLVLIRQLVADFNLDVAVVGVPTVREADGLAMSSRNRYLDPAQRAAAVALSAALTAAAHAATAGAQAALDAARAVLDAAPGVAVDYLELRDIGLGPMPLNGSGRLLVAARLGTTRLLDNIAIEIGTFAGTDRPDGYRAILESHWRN

Structure (SMILES)	inhibition [%]
COc1ccc(-c2nc(N3CCCC3)[nH]c(=O)c2C#N)cc1	0
CCCCOCP(=O)(CCCC)COCCCC	1
COc1ccc(N2C(=O)CC(N3CCN(S(=O)(=O)c4c(F)cccc4F)CC3)C2=O)cc1OC (stereo not given)	1
O=C(NC1(C(=O)NC2CCCCC2)CCCCC1)c1ccc2c(c1)OCO2	3
CSc1ccc(S(=O)(=O)Nc2cccc(F)c2)cc1	0
CCCCN=CC1=C(O)C(C(=O)OC)C(C)(C)CC1=O (stereo not given)	0
CCOC(=O)c1cnn(-c2sc(C(=O)OCC)c(C)c2C(=O)OCC)c1N	0
Cc1ccc2c(c1C)NC(C)CC2C (stereo not given)	0
Cc1ccc(/C(O)=C2/C(=O)C(=O)N(Cc3ccco3)C2c2cccs2)cc1 (stereo not given)	0
O=C(Nc1nnc(C2CCCCC2)s1)c1cccs1	8
O=C(NCCCn1ccnc1)c1cnn2c1NC(c1ccccc1)CC2C(F)(F)F (stereo not given)	2
Oc1ccc(N2CCN(C(c3cccnc3)c3nnnn3Cc3ccccc3)CC2)cc1 (stereo not given)	0
COc1ccc(C2CC(=O)C(C=NCCCN3CCOCC3)=C(O)C2)cc1 (stereo not given)	0
CCOC(=O)C1=C(C)N=C2SC(C)C(=O)N2C1c1cccc(F)c1 (stereo not given)	0
CCN1CCN(Cc2ccc(NC(=O)Nc3ccc(SC)cc3)cc2)CC1	2
CC(NCCC(c1ccccc1)c1ccccc1)c1ccccc1 (stereo not given)	0
COc1cc(CO)cc(-c2cc(CO)cc(OC)c2OC)c1OC	0
Nc1ccc2cn[nH]c2c1	0
CC(C)=CCCC(C)N(C=O)C(C)CCC=C(C)C (stereo not given)	3
O=C(O)C1CC(=O)N(Cc2ccccc2)C1 (stereo not given)	1

Structure (SMILES)	inhibition [%]
CCOC(=O)CSc1nnc(CNC(=O)c2cccs2)n1-c1cc(OC)ccc1OC	1
c1ccc(N=P(c2nc3ccccc3o2)(N2CCOCC2)N2CCOCC2)cc1	0
CCN(Cc1ccccc1)C(c1ccncc1)c1nnnn1C(C)(C)C (stereo not given)	0
CCOC(=O)C(CC)Sc1nc2c(c(=O)[nH]c(=O)n2C)n1C/C=C(/C)Cl (stereo not given)	8
COc1ccccc1-c1c(C)nn2c(C)c(C(C)=O)cnc12	3
CCOC(=O)C(C(C)=O)c1nc(C)nc2c1nnn2Cc1ccccc1Cl (stereo not given)	0
CCOc1ccc(CCNC(=O)CCc2nc(-c3ccc(OC)cc3)no2)cc1OCC	0
Cc1cc(C(=O)NCc2cccnc2)n(-c2ccccc2)n1	0
CC(C)OC(=O)C(C)(C)Oc1ccc(C(=O)c2ccc(Cl)cc2)cc1	0
O=C(NCc1ccc2c(c1)OCO2)c1cc2n(n1)C(C(F)(F)F)CC(c1ccc3c(c1)OCO3)N2 (stereo not given)	0
CN(C)C(=O)N1CCCC(C(=O)NCc2ccccc2)C1 (stereo not given)	0
O=C1CC(=O)N(Cc2cccs2)C(=O)N1	0
O=C1NC(c2cccnc2)C(C(=O)c2cccs2)C(O)(C(F)(F)F)N1 (stereo not given)	6
COc1ccc(Cn2nnnc2C(c2ccccc2OC)N2CCC(C(N)=O)CC2)cc1 (stereo not given)	0
Cc1cccc(NC(=O)C2CCCN(C(=O)Nc3ccccc3)C2)c1C (stereo not given)	2
O=C1c2ccccc2C(Nc2ccc3c(c2)OCCO3)N1Cc1ccc2c(c1)OCO2 (stereo not given)	1
CCOC(=O)c1sc(NC(=O)COC(=O)Cn2cnc3ccccc32)c(C(=O)OCC)c1C	3
CCn1cc(C(=O)NCc2ccccc2OC)c(=O)c2cc(S(=O)(=O)N(C)C)ccc21	0
N#Cc1cn(CC(=O)N2CCCC2)c2ccccc12	0
CCOCCn1cnc2sc(C(=O)Nc3nc(C)c(C(=O)OCC)s3)c(C)c2c1=O	13
